From the OligoGym collection come the findings set out here.
Note: reference of the scale not given here.

The first experiment addresses GPAA1. The experiment is described as follows: pooled miR-30 sensor sort-seq; sequence = guide strand. Particulars: shRNA.
Regarding TTCAGTGCCATCCAGCCCCTGT, the sensor-assay potency score (higher = more potent) is -0.292.
On the same count and under the same terms, as for TGAGCTTGCGGAACATGCCCTC, the figure is -0.336.
Same read-out and setting: as for TAGCGCTGCCAGGAAGAGCTGC, the figure is -1.02.
As to TTCTCCGACATGTAAGTGCGCT, the sensor-assay potency score (higher = more potent) is -0.864.
TATAGCGCTCGTGGGTCTCATC yielded a sensor-assay potency score (higher = more potent) of -1.61.
Consider TAGCTCAGCACGCACAACGGCG, for which the sensor-assay potency score (higher = more potent) was -1.38.
The sequence TTCCGGGAGAAACTCTGCGTGT returned a sensor-assay potency score (higher = more potent) of -1.01.

For the next experiment, the target named is GPATCH3. The description is as above. The following applies: shRNA.
In the case of TCTGTCATAGTACACACTCATG, the sensor-assay potency score (higher = more potent) was -1.69.
TATTTCTTCACCCTCTGCTGTA had a sensor-assay potency score (higher = more potent) of -0.595.
As to TTGAGCTCAATCTCCTCCTCAA, the sensor-assay potency score (higher = more potent) stood at 0.169.
The same measure, in the same setting: as for TTAGGGCAGAGTTAGGAGCGGC, the figure is -0.764; as for TTAGAGACCAAAGACAAGCGGT, 0.0667; as for TTCCGTGACGTCGCACACCCAA, -0.81.
Sequence TGTACACACAAGCTCTTCCTGC came in with a sensor-assay potency score (higher = more potent) of -0.536.
The same measure, in the same setting: the same measure for TAAAATAGCTCCGTAAATGGGC: -0.362; for TAAAACACCAGGCCAGAGCCAC: -0.98; for TAAGCCTCTGAGCTTGAGCCAA: -0.945.

In the next experiment the target is GPBAR1. The experiment is described as above. The following applies: shRNA.
Consider TGTGTAGCGCTGATCGCCCAGC, for which the sensor-assay potency score (higher = more potent) was -1.16.
As for TTCCACAGCCCTGGCAATGTGG, the sensor-assay potency score (higher = more potent) is -1.2.
In turn, ATGTGGGCAATGCCAGACCCGT registered a sensor-assay potency score (higher = more potent) of -2.11.
For the sequence TGCACTGGCACTTCCTAGGGAG, the sensor-assay potency score (higher = more potent) is -0.377.
Same read-out and setting: the same measure for AGGAGGGACAACAGTGTCCCAG: -1.92; for TGCTTTGGCTGCTTGGGTGGTA: -0.379; for TGGTAGGCAATGCTGGGGCCGG: -1.84.
Consider TGGGTGGTAGGCAATGCTGGGG, for which the sensor-assay potency score (higher = more potent) was -1.2.
For the sequence TTGGGTGGTAGGCAATGCTGGG, the sensor-assay potency score (higher = more potent) was -0.797.
Sequence TAGCGCTGATCGCCCAGCCCCA gave a sensor-assay potency score (higher = more potent) of -1.62.
Still for that read-out and setting: the same measure for CTGTGTAGCGCTGATCGCCCAG: -1.64.
On to ACTGCTTTGGCTGCTTGGGTGG, for which the sensor-assay potency score (higher = more potent) is -1.37.

The target of another experiment is GPIHBP1. The description is as above. The following applies: shRNA.
As for TGTTGGTCTCCTCCTCTTCAAC, the sensor-assay potency score (higher = more potent) was -1.59.
On the same count and under the same terms, the same measure for TTGCACAGGCTGGACTGGCAGC: -1.25.
Sequence TTCAACCTCATCCTCATCTTCC had a sensor-assay potency score (higher = more potent) of -0.334.
The same measure, in the same setting: as for TTGTGCAGGTCTGGCCATGTGA, the figure is -0.97; as for ATGTGAGCAGTTCTGCGTCAGG, -1.72.
With ATGAGGGTTGTGCAGGTCTGGC, the sensor-assay potency score (higher = more potent) was -1.69.
TCATCTTCCTCGTCGTAGTCAT had a sensor-assay potency score (higher = more potent) of -0.418.
On to TTCTGCGTCAGGTTGCAGCGCT, for which the sensor-assay potency score (higher = more potent) was -0.795.
Same read-out and setting: as for TTCCTCTTCCTCCTGCTGTGTC, the figure is -0.491; as for TTCCTCGTCGTAGTCATCTGGC, -0.201; as for TCGTCGTAGTCATCTGGCCCGT, -1.29.
